Screening results (PubChem)
NS1 function inh = influenza NS1 inhibition; Potency, µM (top dose mostly 46.1 µM); hit rate 0.4% among 270,000; AID 2326; also: actives are rising curves; nearly all actives have a fitted effect of over 50% in size
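S. cerevisiae expressing influenza A NS1, grown in glucose, washed, then diluted 1:100 into pH 6.0 -URA galactose medium with 23 nl compound. Growth recovery read as OD600; NS1-free strain serves as control.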
Tb PYK inh = blocks Trypanosoma brucei pyruvate kinase. Q57TT1. TbPYK enzyme, Kinase-Glo Plus ATP luminescence, 45 min. Potency, µM (top dose mostly 76.8 µM), most hits filed as inhibitors. hit rate 0.12% among 410,000. AID 624173; active = well fitted curve in the direction sought with a large enough effect; inconclusive = small, poorly fitted or top-dose-only effect, or another doubt; inactive = no such curve, though single readings can be large; an effect the other way counts as inactive or inconclusive; also: nearly all actives have a fitted effect of over 50% in size
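TbPYK + substrate in 50 mM TEA pH 7.2, 100 mM KCl, 10 mM MgCl2, 0.05% BSA, 0.01% Tween-20; cpd pinned; ADP 130 uM final; 45 min RT; Kinase-Glo Plus 10 min; luminescence endpoint.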
Shiga toxin inh = blocks Shiga toxin action in Vero cells; hit rate 9.2% among 290,000; Vero cells, Shiga toxin protein synthesis inhibition reporter; AID 2315; inhibition, % at 38.7 µM; in the data active = inhibition mostly above about 28%, no sharp cut-off; inactive = mostly below about 43%
LmPK inhibitor = blocks Leishmania mexicana pyruvate kinase activity; purified LmPK, Kinase-Glo ATP luminescence, 1 h; Potency, µM (top dose mostly 57.5 µM), most hits filed as inhibitors; hit rate 0.37% among 290,000; active = well fitted curve in the direction sought with a large enough effect; inconclusive = small, poorly fitted or top-dose-only effect, or another doubt; inactive = no such curve, though single readings can be large; an effect the other way counts as inactive or inconclusive
Target sequence (Q27686 whole entry, looked up): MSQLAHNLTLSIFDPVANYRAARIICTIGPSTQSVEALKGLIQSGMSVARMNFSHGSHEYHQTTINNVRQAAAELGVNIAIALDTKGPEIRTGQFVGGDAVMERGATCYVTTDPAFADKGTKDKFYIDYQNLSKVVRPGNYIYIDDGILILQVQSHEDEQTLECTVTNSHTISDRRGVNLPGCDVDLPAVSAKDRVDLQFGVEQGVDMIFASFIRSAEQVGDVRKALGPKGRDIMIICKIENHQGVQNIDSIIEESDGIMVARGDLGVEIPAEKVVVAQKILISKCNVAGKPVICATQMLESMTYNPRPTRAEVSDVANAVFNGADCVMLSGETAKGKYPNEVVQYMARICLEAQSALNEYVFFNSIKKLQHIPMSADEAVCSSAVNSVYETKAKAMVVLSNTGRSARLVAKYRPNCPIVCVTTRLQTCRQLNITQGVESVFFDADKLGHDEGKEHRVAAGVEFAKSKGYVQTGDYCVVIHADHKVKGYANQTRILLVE
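ATP generated from ADP (0.1 mM) and PEP (0.5 mM) by 0.1 nM LmPK over 1 h at room temperature (pH 7.2 imidazole buffer) was detected by coupled luciferase luminescence. Values were normalized to uninhibited and no-enzyme wells.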
SARS PLP yeast = blocks SARS-CoV papain-like protease in a yeast assay; S. cerevisiae expressing SARS-CoV PLpro, growth rescue; Potency, µM (top dose mostly 32.9 µM), actives largely listed as activators; hit rate 0.19% among 330,000; also: nearly all actives have a fitted effect of over 55% in size
CHX counter = affects cycloheximide protein synthesis inhibition readout, counter-screen. cell reporter, cycloheximide protein synthesis inhibition counterscreen. max response, %. hit rate 12% among 300,000. AID 2314; in the data active = max response mostly above about 13%, no sharp cut-off; inactive = mostly below about 14%; also: read at 38.3 µM for the half of the compounds with a filed dose
Hits are given with their value; i = inactive; ? = inconclusive; nt = no result shown; + = active, no number. The sample as a whole holds a higher share of hits than the screen did. Unless noted, calls follow the shape of the full dose curve.

SMILES	NS1 function inh	Tb PYK inh	Shiga toxin inh	LmPK inhibitor	SARS PLP yeast	CHX counter
CC1Cc2ccccc2N1C(=O)COC(=O)/C=C/c1ccc(F)cc1 (configuration not stated)	nt	i	nt	nt	i	nt
COc1ccc(N(CC(=O)N2CCN(c3cccc(OC)c3)CC2)S(=O)(=O)c2c(C)noc2C)cc1	nt	i	nt	nt	nt	nt
COc1ccc(OC)c(C2NC(=O)N(C)C(C)=C2C(=O)OCc2ccccc2)c1 (configuration not stated)	i	i	nt	i	i	i
CN(C)Cc1c(C(=O)N/N=C/c2ccncc2)nnn1-c1nonc1N	i	i	i	i	i	i
Cc1cc(C(=O)NCCc2ccc(Cl)cc2)c2c(C)nn(-c3cccc(F)c3)c2n1	nt	i	nt	nt	nt	nt
O=C(CSc1nccn1-c1ccccc1)Nc1ccc2c(c1)OCO2	i	i	67.6	i	i	70.1
Cc1onc(C(=O)Nc2cccc(C(F)(F)F)c2)c1[N+](=O)[O-]	i	i	i	i	i	27
COc1ccc(/C=C/C(=O)c2cc(F)ccc2OC(=O)c2ccccc2OC)cc1OC	nt	i	i	i	i	i
O=C(Nc1ccsc1C(=O)O)c1ccc(Cl)cc1	i	i	85.4	i	i	26.9
O=C(CCC1CCCN(C(=O)c2ccoc2)C1)NCc1ccc(F)c(F)c1 (configuration not stated)	i	i	i	i	i	i
CS(=O)(=O)N(Cc1ccc(Cl)cc1)c1ccc(C(=O)N2CCN(c3ccccc3)CC2)cc1	i	i	i	i	i	i
COc1cc(C(=O)Nc2ccc3c(c2)nc(C)n3C)cc(OC)c1OC	i	i	i	i	i	i
Cc1cc(C)c2c(=O)cc(C(=O)Nc3c(C)n(C)n(-c4ccccc4)c3=O)oc2c1	nt	i	nt	nt	nt	nt
COC(=O)c1cc2c(s1)-c1ccccc1OC2	i	i	64.1	i	i	27.9
Nc1ccc(C=Cc2ccc(N)cc2)cc1	nt	i	nt	nt	nt	nt
Nc1ccccc1C(=O)OCCOc1ccccc1	i	i	86.5	?	i	33.9
Cc1ccc(OCC(=O)Nc2cccc(-c3nc4ccccc4s3)c2)cc1	nt	i	nt	nt	nt	nt
C/C(=N\NC(=O)c1sccc1C)c1ccncc1	i	i	109.1	i	i	43.9
OCCNCCCCOc1ccc(OCc2ccccc2)cc1	i	i	85.8	i	i	33.6
COCC(C)NS(=O)(=O)c1ccc(NC(=O)c2ccccn2)cc1 (configuration not stated)	i	i	31	i	i	11
N#Cc1c(NC(=O)CCCC(=O)O)sc2c1CCCCC2	i	i	112	i	i	34
CCN=C1S/C(=C\c2ccc(-c3cccc(C(=O)O)c3)o2)C(=O)N1CC	nt	i	+	i	i	83.2
O=S(=O)(c1cccc2nsnc12)N1CCNCC1	i	i	i	i	i	i
Cc1cccnc1C(NC(=O)C1CCN(CCCOc2ccccc2)CC1)c1ccc(F)cc1 (configuration not stated)	nt	i	nt	nt	nt	nt
O=C(CCn1cccn1)Nc1ccc2c(c1)OCO2	i	i	39.5	i	i	35.8
SMILES	NS1 function inh	Tb PYK inh	Shiga toxin inh	LmPK inhibitor	SARS PLP yeast	CHX counter
CCOC(=O)Nc1nc(-c2ccc(Cl)cc2Cl)cs1	i	i	77.6	i	i	23.6
COc1ccc(CCNc2ncnc3c2c(C)c(C)n3CCO)cc1OC	i	i	i	i	i	i
Cc1ccc(N=Nc2ccc(C)cc2NC(=O)Nc2ccccc2F)cc1	i	i	i	i	i	46
CCCCN1CCc2c([nH]c3c(C)cccc23)C1=O	i	i	69.5	i	i	42.5
COc1ccccc1-c1nc(-c2ccc(Br)cc2)no1	i	i	i	i	i	29.9
CC1(C)C=Cc2cc3ccc(=O)oc3cc2O1	i	i	62	?	i	53
O=C(Nc1cccc(Oc2ccccc2)c1)c1ccc(-n2cncn2)c2ccoc12	nt	i	nt	nt	nt	nt
CCOc1c(Cl)cc(CNCc2ccccn2)cc1OC	nt	i	i	i	i	i
CCOc1ccc(C(=S)N2CCCC2)cc1OC	i	i	i	i	i	i
CCC(=O)Nc1ccc(Nc2ccccc2)cc1	i	i	34	i	i	16
CCCCN(CCCC)CCCNC(=O)c1cc(-c2ccc(Cl)s2)nc2ccccc12	nt	i	nt	nt	nt	nt
O=C(O)c1ccccc1-c1ccc(/C=C2\SC(=O)N(c3ccccc3)C2=O)o1	i	i	nt	i	i	14.8
CCc1ccc(OCC(=O)Nc2c(C(=O)c3ccc(Br)cc3)oc3ccccc23)cc1	nt	i	nt	nt	nt	nt
COc1ccc(CC(=O)c2ccc(OC)c(OC)c2C)cc1OC	i	i	56	i	i	23
CC(O)CNCCCOc1ccccc1OCc1ccccc1 (configuration not stated)	i	i	i	i	i	i
CCC(C)c1ccc(NC(=O)Nc2cnccn2)cc1 (configuration not stated)	i	i	87	i	i	74
COc1ccc(-n2ncc3c2ncn2nc(-c4ccc(OC)c(OC)c4)nc32)cc1	nt	i	nt	nt	nt	nt
Cc1[nH]c2ccccc2c1NC(=O)CN1CCN(c2cccc(C(F)(F)F)c2)CC1	i	i	i	i	nt	i
O=C(NCc1ccco1)C1CC(c2ccc(F)cc2)=NO1 (configuration not stated)	i	i	i	i	i	16.7
Cc1cccc(NC(=O)Cn2c(=O)n(Cc3ccccc3)c(=O)c3oc4ccccc4c32)c1C	nt	i	nt	nt	nt	nt
CCOc1ccc(N(CC(=O)Nc2cccc(C)c2)S(C)(=O)=O)cc1	i	i	86	i	i	54
CN(C)C(=O)C#Cc1ccccc1	i	i	i	i	i	i
O=C(NCCc1ccc(Cl)cc1)C1CC(=O)N(C2CCCC2)C1 (configuration not stated)	i	i	i	i	i	i
COc1cccc(NC(=O)C(C)SCc2ccccc2)c1 (configuration not stated)	i	i	44.3	i	i	22.5
CCc1cc2c(=O)n(CC(=O)NC3CCCCC3)cnc2s1	i	i	i	i	i	i
SMILES	NS1 function inh	Tb PYK inh	Shiga toxin inh	LmPK inhibitor	SARS PLP yeast	CHX counter
O=C(NCc1csc(-c2cccs2)n1)C1CCCCC1	i	i	76.2	i	i	28.6
Cc1nc(NC(=O)c2ccc(OCC(C)C)cc2)sc1Cc1ccc2c(c1)OCO2	i	i	30	i	i	19
Cc1ccc2occ(CN3CCN(Cc4ccccc4)CC3)c(=O)c2c1	i	nt	61	i	i	42
CCOC(=O)CNC(=O)C(CO)NC(=O)OCc1ccccc1 (configuration not stated)	i	i	i	i	i	25.7
CCC(COC(=O)Nc1cccc(C)c1)NC(=O)OCC(C)C (configuration not stated)	i	i	87	i	i	36
COC(=O)c1cccnc1NC(=S)NC1CCCCC1	nt	i	i	i	i	i
CN(CC(=O)NCCCN1CCOCC1)S(=O)(=O)c1ccc(Cl)cc1	nt	i	nt	nt	i	nt
N#Cc1ccc(CSc2nnc(-c3cccnc3)o2)cc1	i	i	i	i	i	i
CCCCCCCCCC(=O)NNC(=O)c1c(O)c2ccccc2n(CC)c1=O	i	i	i	i	i	i
O=C(/C=C/c1cccc([N+](=O)[O-])c1)NC(=S)Nc1ccc(CN2CCOCC2)cc1	i	i	i	i	i	i
